Measured values from ChEMBL document CHEMBL3988442, “University of Dundee, Small-Polar-MMV Screening Library” (2021).
For some of these results: Results with a measured potency or affinity are listed apart.

Legend:
Parameters in all cases: scale not given: direction of the effect not stated beside the values
[1] = molecular target: Protein translocase subunit SecA (Escherichia coli (strain K12)) (UniProt P10408); assay: Assay to Identify E. coli SecA ATPase Inhibitors; type: functional; conditions: 30 µM
Sequence of Protein translocase subunit SecA (Escherichia coli (strain K12)) (P10408 whole entry): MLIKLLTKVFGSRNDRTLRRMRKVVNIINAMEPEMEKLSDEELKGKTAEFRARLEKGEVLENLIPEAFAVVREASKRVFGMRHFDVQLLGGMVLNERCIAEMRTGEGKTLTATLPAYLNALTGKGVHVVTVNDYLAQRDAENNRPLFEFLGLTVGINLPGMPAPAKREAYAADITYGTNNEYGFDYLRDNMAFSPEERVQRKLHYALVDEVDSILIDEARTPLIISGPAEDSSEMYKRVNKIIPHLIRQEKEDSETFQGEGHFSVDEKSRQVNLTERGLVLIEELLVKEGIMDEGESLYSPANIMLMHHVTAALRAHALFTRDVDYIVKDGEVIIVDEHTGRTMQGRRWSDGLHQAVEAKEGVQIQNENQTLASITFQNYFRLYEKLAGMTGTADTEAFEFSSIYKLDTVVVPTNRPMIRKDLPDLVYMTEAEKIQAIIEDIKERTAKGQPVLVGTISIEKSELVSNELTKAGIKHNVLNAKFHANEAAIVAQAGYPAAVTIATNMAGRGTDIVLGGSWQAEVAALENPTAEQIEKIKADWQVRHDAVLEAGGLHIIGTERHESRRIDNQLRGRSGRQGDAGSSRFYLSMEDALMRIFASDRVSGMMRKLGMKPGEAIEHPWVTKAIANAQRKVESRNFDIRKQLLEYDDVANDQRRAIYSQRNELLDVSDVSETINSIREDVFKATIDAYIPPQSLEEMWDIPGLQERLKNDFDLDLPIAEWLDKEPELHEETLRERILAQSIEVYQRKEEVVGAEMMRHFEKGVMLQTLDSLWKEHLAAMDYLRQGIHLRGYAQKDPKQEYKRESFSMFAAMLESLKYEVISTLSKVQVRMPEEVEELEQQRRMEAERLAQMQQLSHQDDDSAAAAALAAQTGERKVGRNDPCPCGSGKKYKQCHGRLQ

[2] = molecular target: T1, Ubiquitin-activating enzyme e1, putative (Leishmania donovani (strain BPK282A1)) (UniProt E9BSI1); assay: Leishmania donovani Ubiquitin Activating Enzyme (LdE1); type: functional; conditions: 30 µM
T1 sequence (whole entry): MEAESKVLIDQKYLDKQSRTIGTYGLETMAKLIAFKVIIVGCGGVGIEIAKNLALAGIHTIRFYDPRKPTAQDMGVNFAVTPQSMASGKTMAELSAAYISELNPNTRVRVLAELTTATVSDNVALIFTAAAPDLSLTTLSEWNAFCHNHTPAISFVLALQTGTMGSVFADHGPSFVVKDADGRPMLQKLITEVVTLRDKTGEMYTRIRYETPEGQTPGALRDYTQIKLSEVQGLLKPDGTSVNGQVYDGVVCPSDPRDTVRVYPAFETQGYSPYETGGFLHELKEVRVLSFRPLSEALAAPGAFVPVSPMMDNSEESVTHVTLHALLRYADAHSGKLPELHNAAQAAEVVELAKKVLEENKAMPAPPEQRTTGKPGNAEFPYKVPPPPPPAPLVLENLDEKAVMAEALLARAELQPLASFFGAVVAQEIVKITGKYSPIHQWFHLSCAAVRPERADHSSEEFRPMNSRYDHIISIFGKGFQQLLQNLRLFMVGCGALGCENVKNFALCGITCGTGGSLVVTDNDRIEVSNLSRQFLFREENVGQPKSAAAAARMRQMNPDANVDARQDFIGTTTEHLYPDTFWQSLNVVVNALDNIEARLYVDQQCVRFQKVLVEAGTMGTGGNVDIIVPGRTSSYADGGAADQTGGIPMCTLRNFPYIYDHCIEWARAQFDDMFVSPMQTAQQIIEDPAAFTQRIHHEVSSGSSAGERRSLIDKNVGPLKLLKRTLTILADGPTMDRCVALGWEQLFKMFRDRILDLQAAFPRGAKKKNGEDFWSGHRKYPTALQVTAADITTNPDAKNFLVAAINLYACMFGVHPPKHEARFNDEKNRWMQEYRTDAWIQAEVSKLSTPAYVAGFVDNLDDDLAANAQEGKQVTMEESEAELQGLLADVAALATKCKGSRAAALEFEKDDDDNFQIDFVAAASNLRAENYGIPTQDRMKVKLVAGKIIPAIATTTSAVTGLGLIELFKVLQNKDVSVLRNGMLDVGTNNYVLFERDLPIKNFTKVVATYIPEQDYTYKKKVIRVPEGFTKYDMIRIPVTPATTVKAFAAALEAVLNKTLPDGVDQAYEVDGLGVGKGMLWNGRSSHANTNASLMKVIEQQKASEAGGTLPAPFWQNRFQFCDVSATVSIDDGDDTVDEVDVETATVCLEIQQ

[3] = molecular target: AMP-activated protein kinase, AMPK (Homo sapiens) (UniProt P54646+O43741+P54619+Q9UGJ0+Q9Y478+Q13131+Q9UGI9); assay: AMP-dependent Kinase enzyme assay. An in vitro enzyme assay that detects ADP turnover that is directly proportional to AMPK activity. This uses naive AMPK that is activated during the assay with MK-8722; type: functional; conditions: 30 µM
[4] = molecular target: Sialic acid-binding Ig-like lectin 9 (Homo sapiens) (UniProt Q9Y336); assay: Hs-Siglec9 ALPHAscreen SOP 20170721; conditions: 10 µM
Sequence of Sialic acid-binding Ig-like lectin 9 (Homo sapiens) (Q9Y336 whole entry): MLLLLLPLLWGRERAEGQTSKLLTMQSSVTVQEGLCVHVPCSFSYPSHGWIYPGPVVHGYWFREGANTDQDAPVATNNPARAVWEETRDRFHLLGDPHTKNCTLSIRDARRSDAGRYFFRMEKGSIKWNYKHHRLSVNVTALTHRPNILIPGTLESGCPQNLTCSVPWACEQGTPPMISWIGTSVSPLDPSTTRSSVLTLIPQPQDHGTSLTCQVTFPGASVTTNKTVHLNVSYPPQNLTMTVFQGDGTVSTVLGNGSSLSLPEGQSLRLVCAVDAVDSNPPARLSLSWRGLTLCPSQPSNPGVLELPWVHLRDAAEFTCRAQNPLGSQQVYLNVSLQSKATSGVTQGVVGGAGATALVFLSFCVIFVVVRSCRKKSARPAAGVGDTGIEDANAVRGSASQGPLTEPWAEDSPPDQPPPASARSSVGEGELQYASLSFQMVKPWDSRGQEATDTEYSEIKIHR

Trypanosoma cruzi = assay: Trypanosoma cruzi phosphomannomutase and mannose-1-phosphate guanylyltransferase assay; type: functional; conditions: 10 µM
[5] = molecular target: T2, Arginase-2, mitochondrial (Homo sapiens) (UniProt P78540); assay: in vitro enzyme assay to detect the production of urea directly proportional to the activity of Arginase II; type: functional; conditions: 33.3 µM; also: in the data most compounds retested in dose-response had high values
T2 sequence (whole entry): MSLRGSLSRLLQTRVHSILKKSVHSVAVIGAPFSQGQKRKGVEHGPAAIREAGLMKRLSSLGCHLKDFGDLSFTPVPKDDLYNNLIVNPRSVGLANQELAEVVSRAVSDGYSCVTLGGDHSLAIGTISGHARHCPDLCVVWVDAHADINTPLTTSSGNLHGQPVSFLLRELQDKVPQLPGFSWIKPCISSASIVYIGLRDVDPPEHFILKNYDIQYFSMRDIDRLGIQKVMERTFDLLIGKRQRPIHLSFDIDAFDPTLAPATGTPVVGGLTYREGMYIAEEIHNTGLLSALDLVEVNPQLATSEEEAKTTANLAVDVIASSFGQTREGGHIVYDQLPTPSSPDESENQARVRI

[6] = molecular target: T3, Proteasome subunit beta (Trypanosoma cruzi) (UniProt O96673); assay: Trypanosoma cruzi proteasome chymotrypsin-like activity (TcProtChymo) assay.; also: in the data most compounds retested in dose-response had high values; type: functional; conditions: 9.37 µM
T3 sequence (whole entry): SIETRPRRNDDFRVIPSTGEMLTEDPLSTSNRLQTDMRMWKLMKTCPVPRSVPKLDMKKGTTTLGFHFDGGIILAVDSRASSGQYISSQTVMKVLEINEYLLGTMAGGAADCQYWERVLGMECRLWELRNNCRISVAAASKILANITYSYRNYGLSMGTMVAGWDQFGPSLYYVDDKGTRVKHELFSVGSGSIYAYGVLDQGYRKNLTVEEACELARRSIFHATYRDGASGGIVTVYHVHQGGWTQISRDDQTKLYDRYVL

Homo sapiens = species: Homo sapiens; assay: To identify inhibition of the IFN signalling (Jak-Stat) pathway via expression of an eGFP reporter gene under the control of an IFN-stimulated response element (ISRE) containing MxA promoter.; type: functional; conditions: 30 µM
[7] = molecular target: T4, Tyrosyl-tRNA synthetase, putative (Trypanosoma cruzi (strain CL Brener)) (UniProt Q4DSP6); assay: Trypanosoma cruzi tyrosyl tRNA synthetase (TcYRS) _High Tyrosine SOP; type: functional; conditions: 30 µM; also: in the data most compounds retested in dose-response had high values
T4 sequence (whole entry): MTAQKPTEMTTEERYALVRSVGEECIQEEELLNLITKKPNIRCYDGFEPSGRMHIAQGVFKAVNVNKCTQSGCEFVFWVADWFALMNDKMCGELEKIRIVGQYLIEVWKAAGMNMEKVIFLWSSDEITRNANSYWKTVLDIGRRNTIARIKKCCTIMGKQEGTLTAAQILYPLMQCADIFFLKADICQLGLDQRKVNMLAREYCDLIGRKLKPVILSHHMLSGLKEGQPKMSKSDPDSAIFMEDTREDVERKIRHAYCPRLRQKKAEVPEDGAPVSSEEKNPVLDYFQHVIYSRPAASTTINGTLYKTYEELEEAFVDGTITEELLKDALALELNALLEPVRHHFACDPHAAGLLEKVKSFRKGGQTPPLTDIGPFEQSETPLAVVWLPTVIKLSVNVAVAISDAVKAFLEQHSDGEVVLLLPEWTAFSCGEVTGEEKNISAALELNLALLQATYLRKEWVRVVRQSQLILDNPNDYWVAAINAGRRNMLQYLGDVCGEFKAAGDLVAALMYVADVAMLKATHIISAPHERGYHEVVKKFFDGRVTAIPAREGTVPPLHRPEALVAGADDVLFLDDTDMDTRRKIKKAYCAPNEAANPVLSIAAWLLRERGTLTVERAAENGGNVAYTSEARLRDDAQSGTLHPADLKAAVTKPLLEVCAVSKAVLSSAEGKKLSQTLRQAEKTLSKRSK

[8] = molecular target: T4, Tyrosyl-tRNA synthetase, putative (Trypanosoma cruzi (strain CL Brener)); assay: Trypanosoma cruzi tyrosyl tRNA synthetase (TcYRS) SOP; type: functional; conditions: 30 µM
[9] = molecular target: Chromo domain-containing protein 1 (Saccharomyces cerevisiae (strain ATCC 204508 / S288c) (Baker's yeast)) (UniProt P32657); assay: ScCHD-1 Enzyme Inhibition Assay; type: functional; conditions: 30 µM; also: in the data most compounds retested in dose-response had high values
Sequence of Chromo domain-containing protein 1 (Saccharomyces cerevisiae (strain ATCC 204508 / S288c) (Baker's yeast)) (P32657 whole entry, the tested form may be a part): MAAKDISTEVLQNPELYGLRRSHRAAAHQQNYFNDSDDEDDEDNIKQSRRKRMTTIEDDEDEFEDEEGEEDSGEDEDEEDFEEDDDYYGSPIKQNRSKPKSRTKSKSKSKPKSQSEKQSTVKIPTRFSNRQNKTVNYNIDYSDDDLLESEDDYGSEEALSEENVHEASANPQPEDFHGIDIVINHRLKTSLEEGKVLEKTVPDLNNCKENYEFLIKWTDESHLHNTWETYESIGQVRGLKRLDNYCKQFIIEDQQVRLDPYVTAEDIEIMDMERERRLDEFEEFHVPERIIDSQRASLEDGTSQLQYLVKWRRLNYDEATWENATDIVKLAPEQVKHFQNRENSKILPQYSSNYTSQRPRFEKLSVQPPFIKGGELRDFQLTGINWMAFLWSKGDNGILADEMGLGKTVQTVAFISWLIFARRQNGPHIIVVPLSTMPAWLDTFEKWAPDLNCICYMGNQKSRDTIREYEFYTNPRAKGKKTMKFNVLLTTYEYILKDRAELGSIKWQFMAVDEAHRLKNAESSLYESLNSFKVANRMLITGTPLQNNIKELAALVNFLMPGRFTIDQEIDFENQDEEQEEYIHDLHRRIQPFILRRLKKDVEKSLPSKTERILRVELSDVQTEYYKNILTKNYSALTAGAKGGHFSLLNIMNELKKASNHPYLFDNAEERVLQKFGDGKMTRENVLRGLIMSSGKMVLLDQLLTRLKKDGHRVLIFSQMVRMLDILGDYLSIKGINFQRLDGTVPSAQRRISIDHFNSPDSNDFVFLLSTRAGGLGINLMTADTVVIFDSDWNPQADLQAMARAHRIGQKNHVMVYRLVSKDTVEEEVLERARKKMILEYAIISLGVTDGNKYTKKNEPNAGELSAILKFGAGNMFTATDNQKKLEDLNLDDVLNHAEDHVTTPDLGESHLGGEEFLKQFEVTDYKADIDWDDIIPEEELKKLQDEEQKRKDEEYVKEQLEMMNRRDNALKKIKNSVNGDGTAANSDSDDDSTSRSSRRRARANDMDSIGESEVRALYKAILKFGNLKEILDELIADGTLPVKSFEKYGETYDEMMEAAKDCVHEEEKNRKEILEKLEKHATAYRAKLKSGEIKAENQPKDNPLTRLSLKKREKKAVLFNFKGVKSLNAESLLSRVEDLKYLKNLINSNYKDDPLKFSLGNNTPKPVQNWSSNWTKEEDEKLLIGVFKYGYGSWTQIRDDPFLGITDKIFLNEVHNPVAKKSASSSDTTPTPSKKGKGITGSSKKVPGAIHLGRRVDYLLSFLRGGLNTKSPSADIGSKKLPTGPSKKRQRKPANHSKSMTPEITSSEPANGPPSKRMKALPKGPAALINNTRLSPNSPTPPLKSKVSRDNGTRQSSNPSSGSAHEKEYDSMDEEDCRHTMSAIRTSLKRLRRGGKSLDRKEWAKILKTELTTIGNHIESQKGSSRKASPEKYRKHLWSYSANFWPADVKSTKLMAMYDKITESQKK

Structure (SMILES) | Percent Effect [1] [%] | Percent Effect [2] [%] | Percent Effect [3] [%] | Percent Effect [4] [%] | Percent Effect (Trypanosoma cruzi) [%] | Percent Effect [5] [%] | Percent Effect [6] [%] | Percent Effect (Homo sapiens) [%] | Percent Effect [7] [%] | Percent Effect [8] [%] | Percent Effect [9] [%]
CCOCCn1c(=O)[nH]c2cc(C(=O)N(C)Cc3nc(C)cs3)ccc21 | -0.0499 | 8.11 | -5.57 | 8.59 | -2.9 | 0.476 | 21 | 1.41 | 5.82 | 17.1 | -3.61
O=S1(=O)COCCN1Cc1ccc(Cl)c(F)c1 | 0.108 | 16.2 | -3.31 | 17.6 | 3.28 | 2.38 | 14.7 | 0.549 | 5.82 | 14.6 | -5.23
O=C(c1ccc[nH]1)N1C[C@H]2CC[C@@H]1CN(C1Cc3ccccc3C1)C2 | -0.308 | 8.11 | -3.81 | 12.3 | 3.62 | 23.1 | 10.7 | -4.7 | 6.45 | 18.5 | -2.58
COc1ccc(C(CO)NC(=O)Nc2cccnc2)cc1 (configuration not stated) | -4.93 | -2.7 | -0.874 | 3.21 | -3.86 | -3.81 | 10.9 | 10.2 | -0.529 | -4.88 | -2.24
Cc1c(C(=O)NCC(C)C)nnn1-c1cccc2c1CCN(C)C2 | -4.34 | 2.63 | 0.913 | 2.87 | -0.682 | -2.37 | 11.2 | 18.4 | 5.32 | 15.6 | -0.534
Cc1nn2c(N3CCC(O)C3)cc(-c3ccccc3)nc2c1C (configuration not stated) | -2.08 | 16.4 | -7.6 | 7.31 | 2.58 | -1.6 | 12.6 | -0.188 | 7.29 | -82.7 | -3.57
Nc1nc(CN2CCOC(Cn3cncn3)C2)nc2ccccc12 (configuration not stated) | -2.89 | 0 | 2.62 | -2.89 | -1.02 | 0.924 | -7.18 | 0.0129 | 1.98 | 3.66 | 6.29
O=C(c1cccnc1O)N(Cc1ccsc1)CC1CCCO1 (configuration not stated) | 0.332 | 13.5 | -1.43 | 6.53 | 4.63 | 12.9 | 12.6 | 15.9 | 5.82 | 17.1 | -0.939
Cc1ccccc1C1(C(=O)NCCN2CCCC2)CCOCC1 | -0.0334 | 10.8 | -6.54 | -0.683 | -0.283 | -8.42 | 16.2 | 20.7 | 9.36 | 18.5 | -8.78
O=C(O)c1ccn(-c2ccccc2NS(=O)(=O)c2ccccc2)n1 | -4.7 | 0 | 0.362 | 0.187 | -5.16 | 2.08 | 9.24 | 7.84 | 3.83 | 3.7 | -5.14
CSCC(C)(O)CNC(=O)c1ccc(Br)cc1F (configuration not stated) | -7.07 | 2.7 | -0.438 | 0.101 | 2.25 | 3.23 | 2.15 | -2.21 | 3.23 | 6.17 | -3.6
CCN(Cc1ccc2c(c1)OCCO2)C(=O)NCc1cc[nH]n1 | -2.19 | 15.6 | 1.3 | 2.08 | -2.06 | 1.47 | 7.03 | -7.15 | 5.71 | 11.8 | -19.3
Cc1ncsc1C(=O)NC1CCN(Cc2cccnc2)CC1 | -7.38 | 10.4 | -1.95 | 18.2 | 5.43 | 2.85 | 7.94 | 15.2 | 6.8 | 14.6 | -11.8
Cc1ccc(CN2CCCC23CCN(S(=O)(=O)c2ccccc2)C3)o1 (configuration not stated) | -3.52 | 8.11 | 0.79 | -6.47 | 2.25 | 1.59 | 18.6 | 6.15 | 9.73 | 17.9 | 2.48
Cc1ccc(CN2CCN(CC3CC3)[C@@H]3CS(=O)(=O)C[C@@H]32)cc1C | -7.02 | 5.33 | -1.63 | 3.97 | -7.11 | 2.08 | 15.5 | 2.7 | -2.73 | 8.64 | -5.38
CCCc1nc(CN2CCOC(Cn3cncn3)C2)no1 (configuration not stated) | -1.95 | 11.4 | -5.09 | -4.75 | -1.74 | 3.23 | 12.3 | 18.7 | 3.12 | 10.1 | -24.9
CCOCCCNC(=O)c1cc(C(C)C)nc(N2CCCCCC2)n1 | 0.305 | -12 | 4.38 | -7.72 | -5.5 | -16 | 16.3 | 17 | 10.6 | 12.8 | -11.2
